Assay results reported in PubChem BioAssay (NCATS).
Results filed as inconclusive are left out. A number with no mark means an inactive call. The call rests on the fitted dose curve; in most records, active means well fitted inhibition curve with a large enough effect; inconclusive means small, poorly fitted or top-dose-only effect; inactive means flat fitted curve, though single readings scatter.

Each compound was assayed on KB-3-1 (assay: Cytotoxic Profiling of Annotated Libraries Using Quantitative High-Throughput Screening (AID 1296008; further: nearly all actives have a fitted effect of over 60% in size)). Details: Five cell lines viability, CellTiter-Glo ATP luminescence, 48-72 h; max response: active compounds read low.
In short: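 Cells exposed to compounds for 48 or 72 hr at 37 degrees Celsius. Viability read as ATP-coupled luminescence with CellTiter-Glo after 10 min at room temperature.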
On the % scale 0 is the no-effect control and ±100 the full control effect.

SMILES	max response
CCCOc1cc(N)ccc1C(=O)OCCN(CC)CC	-11.4%
NCCCC[C@H](N)C(=O)O	0.45%
O=C(OC[C@H]1O[C@](O)(COC(=O)c2cccnc2)[C@@H](OC(=O)c2cccnc2)[C@@H]1OC(=O)c1cccnc1)c1cccnc1	-13.5%
O[C@@H]([C@H](O)[C@H](O)CBr)[C@H](O)CBr	-3.83%
CCC(O)c1ccccc1 (centres undefined)	7.91%
CC1C(=O)CC2C3(C)CCC2(C(C)C(=O)O)C(=O)C13 (centres undefined)	5.4%
CCOc1ccc(NC(=S)Nc2ccc(OCC)cc2)cc1	43.1%
C[C@@H]1C[C@H]2[C@@H]3C[C@H](F)C4=CC(=O)C=C[C@]4(C)[C@@]3(Cl)[C@@H](O)C[C@]2(C)[C@H]1C(=O)COC(=O)C(C)(C)C	41.6%
CCCCCCCCCCCCCCCC(=O)OC[C@H](COP(=O)([O-])OCC[N+](C)(C)C)OC(=O)CCCCCCCCCCCCCCC	-12.2%
O=P(O)(O)OC[C@H](O)CO	-16.7%
CCCC1C(=O)N2C(N(C)C)=Nc3ccc(C)cc3N2C1=O (centres undefined)	-2.47%
CC(=O)[C@@]1(O)CC[C@H]2[C@@H]3C=C(Cl)C4=CC(=O)[C@@H]5C[C@@H]5[C@]4(C)[C@H]3CC[C@@]21C	1.37%
FC(F)(F)COCC(F)(F)F	-9.66%
CN(C)CCC(O)(c1ccccc1)c1ccccc1Cl (centres undefined)	3.32%
CCCCCc1ccc(C)cc1O	-0.225%
CC1(C)S[C@@H]2[C@H](N3C(=O)C(c4ccccc4)NC3(C)C)C(=O)N2[C@H]1C(=O)O (some centres undefined)	3.76%
CC(=O)N[C@@H]1C(O[C@H]2O[C@H](C(=O)O)C(O)[C@H](O)[C@H]2O)[C@H](O)[C@@H](CO)O[C@H]1O[C@@H]1C(C(=O)O)O[C@@H](O[C@H]2[C@H](O)[C@@H](CO)OC(O)[C@@H]2NC(C)=O)[C@H](O)[C@H]1O (some centres undefined)	-7.66%
O=C(CCCCCCCCCCCCC1CCCC1)Nc1ccc(S(=O)(=O)c2ccc(NC(=O)CCCCCCCCCCCCC3CCCC3)cc2)cc1	4.77%
CC(CN(C)C)CN1c2ccccc2Sc2ccc(C(F)(F)F)cc21 (centres undefined)	-6.33%
CC[C@@H]1/C=C(\C)C[C@H](C)C[C@H](OC)[C@H]2O[C@@](O)(C(=O)C(=O)N3CCCC[C@H]3C(=O)O[C@H](/C(C)=C/[C@@H]3CC[C@@H](Cl)[C@H](OC)C3)[C@H](C)[C@@H](O)CC1=O)[C@H](C)C[C@@H]2OC	-9.83%
C[C@@H]1O[C@@H]1P(=O)(O)O	-3.35%
C[C@H](NCCc1ccc(O)cc1)[C@H](O)c1ccc(O)cc1	-13.6%
FC(F)(F)C(F)(F)C(F)(F)C(F)(F)C(F)(F)F	-12.9%
CCC[C@@H]1C[C@@H](C(=O)N[C@@H]([C@H]2O[C@H](SC)[C@H](O)[C@@H](O)[C@H]2O)[C@H](C)Cl)N(C)C1	4.39%
